Most compounds without a hit are left out; they make up all but 5.7% or so of the library.
ssDAF12 agonist: S. stercoralis DAF-12 nuclear receptor activators, primary screen, cell-based, luminescence, HEK293, GRIP1 co-expression, lit1-tk-luc; Nuclear hormone receptor DAF-12 (Strongyloides stercoralis); HEK293 ssDAF-12/GRIP1 lit1-tk-luc reporter; % of 3 µM dafachronic acid response; activation, % at 6.8 µM; hit rate 1% among 370,000; AID 652126, 2013;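 active = activation above the mean over all tested compounds plus 3 SD, cut at about 0.9% in these data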;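 also: 0% = DMSO-only wells and 100% = 3 µM delta7-dafachronic acid wells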
DAX1 inh-1: DAX1 (NR0B1) inhibitors on StAR promoter, primary screen, cell-based, luminescence, SF-1 (NR5A1), full-length DAX-1; HEK293T StAR-luciferase reporter, SF-1/DAX-1 repression relief; inhibition, % at 6.8 µM; hit rate 1.1% among 370,000;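 active = inhibition above the mean over all tested compounds plus 3 SD, cut at about 3.6% in these data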;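 also: 0% = DAX-1 cells with DMSO and 100% = cells lacking DAX-1 with DMSO; higher inhibition means more luminescence from relief of DAX-1 repression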
hgDAF-12 ag: H. glycines DAF-12 receptor agonists, primary screen, cell-based, luminescence, HEK293, GAL4 fusion, UAS-luciferase | Nuclear hormone receptor DAF-12 (Heterodera glycines), GAL4 fusion | HEK293 GAL4-hgDAF12 UAS-luciferase reporter, agonist luminescence; normalized to butyrate control | activation, % at 6.8 µM | hit rate 1.8% among 370,000 | AID 687014, 2013;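 active = activation above a cutoff set at the mean of all screened compounds plus 3 SD, cut at about 10% in these data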;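 also: 0% = DMSO wells and 100% = sodium butyrate wells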
AHR act: AHR activators, primary screen, cell-based, luminescence, luciferase reporter, human; Aryl hydrocarbon receptor (Homo sapiens), P35869; AHR-responsive luciferase reporter cells; activation, % at 5 µM; hit rate 2.5% among 320,000; in the data active = activation above about 47%;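 also: 0% = vehicle wells and 100% = reference agonist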
hcDAF12 agonist: H. contortus DAF-12 nuclear receptor activators, primary screen, cell-based, luminescence, HEK293, lit1-tk-luc reporter; HEK293 hcDAF-12 lit1-tk-luc reporter; 0% DMSO, 100% Δ7-dafachronic acid; activation, % at 6.8 µM; hit rate 1.4% among 370,000; AID 652067, 2013;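 active = activation above the mean of all tested compounds plus 3 SD, cut at about 5.5% in these data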;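 also: 100% = response to 3 µM Δ7-dafachronic acid high control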
DAX1 inh-2: DAX1 (NR0B1) inhibitors, primary screen, cell-based, HEK293, Gal4-DAX1, luciferase luminescence; Nuclear receptor subfamily 0 group B member 1 (Homo sapiens), P51843; HEK293 Gal4-DAX1 luciferase reporter; inhibition, % at 6.75 µM; hit rate 0.99% among 340,000; AID 504766, 2011;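 active = inhibition above the mean over all tested compounds plus 3 SD, cut at about 4.2% in these data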;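 also: 0% = DAX1-transfected cells with DMSO and 100% = empty-vector control cells with DMSO; inhibition shows as a rise in luminescence from relieved DAX1 repression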
Target sequence (P51843 207-470 limits assumed): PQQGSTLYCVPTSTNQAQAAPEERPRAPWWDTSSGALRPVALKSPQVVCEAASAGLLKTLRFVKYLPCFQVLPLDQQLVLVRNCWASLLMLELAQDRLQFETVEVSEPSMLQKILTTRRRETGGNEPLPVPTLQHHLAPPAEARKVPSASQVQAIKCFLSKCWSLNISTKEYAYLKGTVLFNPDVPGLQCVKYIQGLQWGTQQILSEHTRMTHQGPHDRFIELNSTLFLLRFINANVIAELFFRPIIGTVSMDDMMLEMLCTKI
* marks the source's active call; other numbers are inactive results; / = no result given.

SMILES	ssDAF12 agonist	DAX1 inh-1	hgDAF-12 ag	AHR act	hcDAF12 agonist	DAX1 inh-2
Cc1cccc2c1cnn2C(=O)Nc1ccccc1Cl	0	0	7	6	5.8*	1
Oc1ccc(-c2csc(Nc3ncccn3)n2)c(O)c1	0	2	25*	-9	0	2
Oc1ccc(/C=N/NC(=S)Nc2cccnc2)c(O)c1	-1	-2	1	60*	0	-1
CCOC(=O)C1CCN(C(=O)c2ccc(OCC(=O)Nc3ccc(OCC)cc3)c(OC)c2)CC1	-1	-3	-1	1	-1	4.2*
O=C(NN1C(=O)c2cc(Br)ccc2NC1c1cc(Br)cc(Br)c1O)c1ccncc1 (configuration not stated)	-1	0	-4	56*	-2	0
CCCCn1c(SCC(=O)Nc2oc(C)c3c(C)n[nH]c(=O)c23)nc2cc(S(N)(=O)=O)ccc21	-1	1	3	6	-1	-1
Cc1cc2c(c(=O)o1)C(CCC1CCCCC1)C(C#N)=C(N)O2 (configuration not stated)	-1	0	-2	0	0	/
COc1ccc(C2C(C(=O)Nc3cc(OC)c(OC)c(OC)c3)c3ccccc3C(=O)N2C)cc1OC (configuration not stated)	-2	0	-1	2	0	0
Cc1ccccc1CSc1nnc(-c2cccs2)n1Cc1ccco1	-2	-1	-4	-1	-2	-2
Cc1c(C(=O)O)sc2ncnc(N3CCCCC3C)c12 (configuration not stated)	0	-1	1	0	-2	0
Cc1sc(NC(=O)c2ccccc2F)c(CN2CCCCC2)c1C	-1	1	8	12	6.2*	-1
O=C(c1ccc(-c2ccc([N+](=O)[O-])cc2Cl)o1)N1CCOCC1	-1	0	4	11	0	0
C=CCc1ccc(OCC(O)CN2CCN(c3ccccc3OC)CC2)c(OC)c1 (configuration not stated)	-1	0	2	2	0	-1
Cc1ccc2[nH]c3c(NCc4ccco4)ncnc3c2c1	-3	-3	-2	57*	-2	-3
CCc1cc2ccccc2nc1Cl	-1	0	0	2	0	6.1*
COc1cc(/C=N/N=C(/N)c2nonc2N)cc(Br)c1OCc1cccc(C)c1	-1	0	7	1	-2	0
CCOc1ccc(-c2nnc(-c3ccco3)o2)cc1OCC	-1	1	7	-1	-1	7.7*
O=C(c1cn(CC2CCCCC2)nn1)N1CCN(c2ccc(F)cc2)CC1	-2	-3	2	-2	-2	-1
O=[N+]([O-])c1cc(N=Nc2ccc3ccccc3c2)ccc1O	1.3*	0	4	19	4	1
COC(=O)CSc1nnc(-c2ccc(S(=O)(=O)N3CCCC3)cc2)o1	0	0	3	0	-2	-1
C/C(=N\Nc1ccc(Cl)c(C(=O)O)c1)c1ccc[nH]1	0	3	5	8	6.4*	-1
COc1ccccc1NC(=S)NC(=O)Cc1ccccc1	-1	0	0	14	-2	/
S=C(NCc1ccccn1)Nc1ccccc1Cl	-1	1	2	13	5.6*	1
COc1ccc(/C=C(\C#N)c2nc3ccccc3[nH]2)cc1O	0	2	9	/	2	4
Cc1ccc(S(=O)(=O)NC2=C(N3CCN(Cc4ccccc4)CC3)C(=O)c3ccccc3C2=O)cc1	-1	1	1	1	0	5.3*
SMILES	ssDAF12 agonist	DAX1 inh-1	hgDAF-12 ag	AHR act	hcDAF12 agonist	DAX1 inh-2
O=C(NCc1nc2ncc(Br)cc2[nH]1)c1ccccc1	-1	0	3	78*	0	0
N/C(=N\OC(=O)COc1ccc(Br)cc1)c1ccncc1	0	0	2	5	3	2
CCCCCN1CCCCC(NC(=O)C2CCCCC2)C1=O (configuration not stated)	-1	-2	2	/	-1	/
N#C/C(=C\c1c(Cl)cccc1Cl)c1nc2ccccc2[nH]1	0	0	0	69*	3	-1
CCOc1ccc(C(=S)N2CCCC2)cc1OCC	-2	0	0	0	-3	1
COc1ccc(Cc2nc3ccc(C(=O)NCc4cc(C)no4)cc3o2)cc1	-1	3.7*	8	15	2	1
O=C(O)Cn1cc(C(=S)N2CCCCC2)c2ccccc21	-2	1	0	2	3	6.2*
COc1ccc2c(c1)c(=O)oc1cc(OCC(=O)NC3CCCCC3)ccc12	0	0	0	-5	2	5.9*
COc1ccc(CC(=O)Nc2sccc2C#N)cc1S(=O)(=O)N1CCOCC1	0	0	7	10	6.0*	0
CN(C)C(=O)COC(=O)c1ccc(S(=O)(=O)NCc2ccco2)cc1	-2	0	2	3	0	2
CCc1ccc(NC(=O)COc2ccc(Br)cn2)cc1	-2	-1	1	15	-1	-1
COc1ccc(N/N=C(\C#N)C(=N)N2CCOCC2)cc1	-1	3	8	19	0	5.3*
COc1ccc(C(=O)Nc2ccc3nc(N4CCOCC4)sc3c2)cc1OC	0	0	-1	38	1	0
COc1ccc(NC(=O)c2ccc3snnc3c2)cc1	-1	1	3	16	2	1
Cc1cc(/C=C(/C#N)C(=O)Nc2ccccc2)c(C)n1-c1cccnc1	-1	2	11*	32	1	0
CSc1ccccc1NC(=O)c1cnc2scc(C)n2c1=O	-1	0	7	65*	-2	1
CCOc1ccc(NC(=O)Nc2cccnc2)cc1	-1	1	7	61*	1	2
